# From PubChem
# TbPYK inhibitor: inhibitors of Trypanosoma brucei pyruvate kinase. Potency, µM (top dose mostly 76.8 µM), without a hit: top-dose activity, negative = inhibition, hits mostly inhibitors. AID 624173. Q57TT1. 410,000 tested, 0.12% active. TbPYK enzyme, Kinase-Glo Plus ATP luminescence, 45 min; further: potency means the concentration at half of the fitted maximal effect; nearly all actives have a fitted effect of over 50% in size
#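 Glycolytic pyruvate kinase of T. brucei was incubated with substrate, test compound and 130 uM ADP for 45 minutes at room temperature. Luminescent Kinase-Glo Plus signal was measured after 10 minutes.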
# LmPK inh: inhibitors of Leishmania mexicana pyruvate kinase; Potency, µM (highest dose often 57.5 µM), for inactives: top-dose activity change, negative = inhibition, actives largely listed as inhibitors; Q27686; purified LmPK, Kinase-Glo ATP luminescence, 1 h; 290,000 tested, 0.37% active; further: potency means the concentration at half of the fitted maximal effect
# Target sequence (Q27686 whole entry, looked up): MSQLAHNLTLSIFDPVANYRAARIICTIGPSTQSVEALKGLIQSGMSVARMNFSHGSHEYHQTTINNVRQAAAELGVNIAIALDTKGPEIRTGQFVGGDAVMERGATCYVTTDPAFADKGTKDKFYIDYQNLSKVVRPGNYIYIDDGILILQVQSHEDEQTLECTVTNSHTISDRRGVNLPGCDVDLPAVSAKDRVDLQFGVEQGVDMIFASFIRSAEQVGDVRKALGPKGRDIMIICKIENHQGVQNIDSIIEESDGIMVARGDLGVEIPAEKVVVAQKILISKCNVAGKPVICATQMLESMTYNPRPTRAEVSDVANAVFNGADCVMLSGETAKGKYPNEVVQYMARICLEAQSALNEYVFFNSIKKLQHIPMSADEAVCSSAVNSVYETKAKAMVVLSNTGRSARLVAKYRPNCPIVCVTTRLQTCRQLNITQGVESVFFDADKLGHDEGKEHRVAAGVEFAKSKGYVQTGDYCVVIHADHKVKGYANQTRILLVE
#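 Pyruvate kinase activity monitored as ATP production (luciferase luminescence). Conditions: 0.1 nM enzyme, 0.5 mM PEP, 0.1 mM ADP, 1 h, RT; normalized against uninhibited and no-enzyme wells.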
# HCMV antiviral: human cytomegalovirus inhibition; HFF cells, HCMV-luciferase reporter, 72 h; active compounds read low; activity change, negative = inhibition, % at 57.5 µM; 410,000 tested, 4.5% active; in the data active means activity change below about -60%; inconclusive means no clear call, values can overlap the other calls; inactive means above about -39%
#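 After 16 h attachment at 37C, HFF cells received test compound and HCMV-luciferase (1 PFU/cell); reporter luminescence read 72 h later, data normalized against buffer-only and known inhibitor Salinomycin.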
# VACV Venus inh: inhibitors of vaccinia virus (Venus reporter); Vaccinia virus Venus reporter expression, fluorescence; Potency, µM (top dose mostly 36.5 µM), inactives show at the top dose activity change, negative = inhibition, most hits filed as inhibitors; 330,000 tested, 0.46% active; calls by dose curve; tested in A549 cells; further: potency means the concentration at half of the fitted maximal effect; nearly all actives have a fitted effect of over 30% in size
# Vaccinia mCherry: inhibitors of vaccinia virus infection (mCherry reporter signal); 310,000 tested, 0.63% active; Vaccinia virus mCherry reporter infection, fluorescence; Potency, µM (doses to about 36.5 µM), for inactives: at the highest dose activity change, negative = inhibition, actives largely listed as inhibitors; calls by dose curve; tested in A549 cells; further: potency means the concentration at half of the fitted maximal effect; nearly all actives have a fitted effect of over 35% in size
# * hit, by the source's call; i = inactive; ? = inconclusive; . = no result shown; ! = not confirmed by another sample; [ ] = remark or other dose. Shown are actives, neighbours in structure and some others; about 5% of the full set was active somewhere. Unless noted, the call rests on the fitted dose curve; in most records, active means well fitted curve in the direction sought with a large enough effect; inconclusive means small, poorly fitted or top-dose-only effect, or another doubt; inactive means no such curve, though single readings can be large; an effect the other way counts as inactive or inconclusive. On the % scale 0 is the no-effect control and ±100 the full control effect.
SMILES,TbPYK inhibitor,LmPK inh,HCMV antiviral,VACV Venus inh,Vaccinia mCherry
CN1C(C(=O)Nc2cccc(O)c2)=CC(c2ccco2)=NS1(=O)=O,1%,-1%,-63*!,-6%,-16%
Cc1cc2ncc(-c3cccs3)nc2cc1C,-18%,-18%,114,.,.
O=C(CN1CCN(Cc2ccc(Cl)cc2)C1=O)NCCCN1CCOCC1,2%,8%,28,-6%,i
COc1cccc(N=Nc2ccc3cccnc3c2O)c1,-9%,2%,-100*,?,?
O=S(=O)(c1ccc(-c2csc(Nc3ccc(F)cc3)n2)cc1)N1CCCC1,-10%,0%,-10,?,-7%
CC(=C/c1ccccc1)/C=N/N1CCN(Cc2ccc(C)cc2)CC1,2%,-6%,4,-9%,i
CC1CCc2nc(NC(=O)CN3CCN(Cc4ccc5c(c4)OCO5)CC3)sc2C1 (stereo unspecified),5%,0%,-63*,?,.
CCOC(=O)NNC(=O)CCn1c2c(c3ccccc31)CCCC2,1%,4%,-89*,.,.
Cc1ccc(CNS(=O)(=O)c2cc(F)ccc2CN2C(=O)c3cccnc3C2=O)o1,-11%,4%,1,-18%,-16%
Nc1nonc1-n1nnc(C(=O)N/N=C/c2cccc(Cl)c2Cl)c1CN1CCCC1,-8%,3%,-61*,-3%,i
O=[N+]([O-])c1cc(C(F)(F)F)ccc1NCCCCNS(=O)(=O)c1ccc(Cl)cc1,1%,-2%,-73*,-23%,-28%
CCOc1ccc(OCC)c(NC(=O)CSc2nc3ccccc3c(=O)n2C)c1,1%,0%,-70*,.,.
Cc1ccc(NS(=O)(=O)c2cccc(C(=O)NCCCN3CCCC3=O)c2)cc1,5%,.,-101*,-2%,-16%
O=C(Cc1cccc2ccccc12)NCCOc1ccccc1F,-3%,0%,-63*,-18%,i
CCN(Cc1ccccc1)S(=O)(=O)c1cc(C(=O)NC(C)C2CC3CCC2C3)ccc1OC (stereo unspecified),1%,-1%,-88*,?,-3%
Cc1ccc(NCC(=O)NNC2=NCCC2)c(C)c1,4%,-3%,5,.,.
Fc1ccc(NC(=S)Nc2cccc3cnccc23)cc1,-15%,3%,-32,6%,-4%
COc1ccc(/C=N/Nc2cc(N3CCCC3)nc(N3CCCC3)n2)cc1,2%,11%,-76*,?,?
O=C(Nc1ccc([N+](=O)[O-])cc1)c1ccc(Cn2cc([N+](=O)[O-])cn2)cc1,13%,-3%,-68*,.,.
CCN(CC(=O)NCc1ccc(F)cc1)CC(=O)Nc1ccccc1-c1ccccc1,3%,11%,18,-10%,-8%
CCCOc1ccc(Cc2c(Cl)nc(SC)nc2OC)cc1,-10%,-2%,4,-6%,i
O=S(=O)(c1ccccc1)c1nc(Nc2ccccc2N2CCOCC2)sc1Cl,-17%,5%,-34,-20%,-29%
Cc1ccn2c(=O)nc(SCC(=O)Nc3cc(C)on3)nc2c1,4%,.,-6,-3%,i
CC1(C)O[C@@H]2C[C@H]3[C@@H]4CCC5=CC(=O)CC[C@]5(C)[C@@]4(F)[C@@H](O)C[C@]3(C)[C@]2(C(=O)CCl)O1,3%,.,84,-14%,i
CCOC(=O)C1=C[C@@H](C(C)(C)C)N(S(=O)(=O)c2ccc(C)cc2)[C@H]1c1ccccc1Cl,-5%,.,-26,-4%,i
SMILES,TbPYK inhibitor,LmPK inh,HCMV antiviral,VACV Venus inh,Vaccinia mCherry
CNCc1sccc1C,-1%,-1%,-15,-10%,-6%
CCOC(=O)c1ccccc1NC(=O)Nc1ccc(OC)c(OC)c1,5%,2%,17,.,.
NC1(c2ccc(-c3nc4ccn5c(=O)[nH]nc5c4cc3-c3ccccc3)cc2)CCC1,0%,.,.,10µM*,7.9µM*
Cc1ccc(NC(=O)c2cc3c(s2)CCC3)cc1S(=O)(=O)N1CCOCC1,.,6%,-65*,.,.
Cc1ccc(N(CCC#N)C(=O)CCl)cc1C,-7%,1%,-100*,-20%,-7%
COC(=O)c1ccc(C(=O)OC)c(NC(=S)N2CCN(c3ccccc3F)CC2)c1,-6%,0%,24,-5%,-15%
Cc1cc([N+](=O)[O-])ccc1-c1ccc(C2Nc3ccccc3C(=O)N2O)o1 (stereo unspecified),-5%,-1%,-99*,.,.
Cc1ccc(-c2nnc(SCC(=O)Nc3ccc4c(c3)oc3ccccc34)n2C)c(Cl)c1,-12%,3%,-86*,.,.
CCn1nc2cc(C(=O)NCC34CC5CC(CC(C5)C3)C4)ccc2c1OC,-1%,5%,166,-24%,-25%
CC(C)CNc1ncnc2c1ncn2[C@H]1CN(Cc2ccc3c(c2)OCO3)C[C@@H](CO)O1,4%,.,-66*,-5%,-5%
S=c1[nH]nc(-c2ccc(Cl)cc2Cl)n1-c1ccccc1,-21%,-19%,55,.,.
O=C(Nc1ccc(F)cc1F)N1CCCN(c2ccc([N+](=O)[O-])cn2)CC1,0%,0%,?,-17%,i
CN1CCc2c(sc(NC(=O)C3COc4ccccc4O3)c2C(N)=O)C1 (stereo unspecified),-12%,6%,-63*,-26%,-3%
Cc1cccc(N2CCN(CC(O)COc3ccccc3)CC2)c1 (stereo unspecified),-7%,.,81,-16%,-19%
CC(C(=O)N(C)C1CCS(=O)(=O)C1)N1C(=O)/C(=C/c2ccco2)SC1=S (stereo unspecified),-12%,11%,-93*,.,.
O=C(CNC(=O)c1sc2ccccc2c1Cl)NCc1cccc(C(F)(F)F)c1,4%,.,-5,16µM*,-26%
NS(=O)(=O)c1ccc(CCNc2nn3c(-c4cccc(OC(F)(F)F)c4)cnc3s2)cc1,4%,.,-98*,?,?
CCCC[C@@H]1CNCCN1CCc1cc(C(F)(F)F)cc(C(F)(F)F)c1,1%,.,32,?,-27%
CC(=O)Nc1ccc(NC(=O)C2Cc3c(-c4ccco4)ccnc3O2)cc1 (stereo unspecified),5%,.,-23,-8%,10%
CCN(CC)c1nc(N2CCOCC2)c(C#N)c2c1CN(C)CC2,-9%,-7%,-10,-19%,.
Cc1ccc(-n2nnc(-c3nsc(NC(=O)c4ccccc4C)n3)c2C)cc1Cl,-1%,.,-99*,-8%,-14%
CCOC(=O)c1cccc(NC(=O)C(NS(=O)(=O)c2ccc3c(c2)CCN3C(C)=O)C(C)C)c1 (stereo unspecified),2%,-1%,46,6%,-11%
CN(C)CCNC(=O)c1ccc(Sc2ccc(Br)cc2)c([N+](=O)[O-])c1,-2%,2%,?,?,10µM*
N/C(=N\O)c1cn(Cc2ccccc2Cl)c2ccccc12,15%,0%,-71*,?,-11%
